From PubChem BioAssay
Only some compounds are listed: those with a hit (about 21% of all), similar ones and a draw of the others.
Pf growth 48h: inhibits P. falciparum growth in the first generation, 48 h; hit rate 5.9% among 310,000; AID 504832; P. falciparum luciferase growth in erythrocytes, 48 h; Potency, µM (titrated, usually from 28.7 µM), inactives show at the highest dose activity change, negative = inhibition, most hits filed as inhibitors; also: potency is read from the fitted curve at half-maximal effect; % is scaled to controls: 0 for no effect and ±100 for the full control effect
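A one-generation exposure of luciferase-tagged malaria parasites in RPMI 1640/Albumax erythrocyte culture, 37 C and 5% CO2. Inhibition is inferred from decreased luminescence after adding detection reagent.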
NS1 function inh: blocks influenza NS1 protein function; Potency, µM (titrated, usually from 46.1 µM), for the others: at the highest dose activity, positive = more growth; hit rate 0.4% among 270,000; AID 2326; calls by dose curve; also: potency is read from the fitted curve at half-maximal effect; actives are rising curves; nearly all actives have a fitted effect of over 50% in size
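Growth recovery, yeast-based: influenza A NS1 expressed in S. cerevisiae causes slow growth, and suppressors are detected by OD600. The parent strain without NS1 is used as positive control.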
Shiga toxin inh: blocks Shiga toxin action in Vero cells; Vero cells, Shiga toxin protein synthesis inhibition reporter; inhibition, % at 38.7 µM; hit rate 9.2% among 290,000; AID 2315; in the data active = inhibition mostly above about 28%, no sharp cut-off; inactive = mostly below about 43%; also: 0% is about no effect
Cycloheximide cs: affects cycloheximide protein synthesis inhibition readout, counter-screen | max response, % | cell reporter, cycloheximide protein synthesis inhibition counterscreen | AID 2314 | hit rate 12% among 300,000; in the data active = max response mostly above about 13%, no sharp cut-off; inactive = mostly below about 14%; also: read at 38.3 µM for the half of the compounds with a filed dose; 0% is about no effect
Pf growth 96h: inhibits malaria parasite growth, 96 h; P. falciparum luciferase reporter growth, 96 h; Potency, µM (series often up to 28.7 µM), without a hit: top-dose activity change, negative = inhibition, actives largely listed as inhibitors; hit rate 6.9% among 320,000; AID 504834; also: potency is read from the fitted curve at half-maximal effect; % is scaled to controls: 0 for no effect and ±100 for the full control effect
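Two-generation exposure (96 h) targets delayed-death phenotype. Reporter parasites carrying integrated firefly luciferase, in red cells at 2% hematocrit and 0.05% parasitemia final, kept at 37 C, 5% CO2; luminescence loss indicates inhibition.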
Sm TGR inh: S. mansoni TGR enzyme inhibition; Q962Y6; purified TGR, DTNB reduction, TNB absorbance 405 nm; Potency, µM (top dose mostly 114 µM), without a hit: top-dose activity change, negative = inhibition, hits mostly inhibitors; hit rate 3% among 360,000; also: potency is read from the fitted curve at half-maximal effect; % is scaled to controls: 0 for no effect and ±100 for the full control effect; nearly all actives have a fitted effect of over 60% in size
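TGR 20 nM + NADPH 100 uM (dispensed conc.), cpd preinc 15 min RT; start with NADPH (500 uM addition) then DTNB (15 mM addition). Kinetic TNB absorbance, 405 nm filter. Four-parameter Hill fit across titration.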
Starred values were filed as active, the others as inactive; i = inactive; ? = inconclusive; · = not tested or not shown; + = active, no number; [ ] = dose if it differs, or a comment. Unless noted, calls follow the shape of the dose curve; as a rule, active = well fitted curve in the direction sought with a large enough effect; inconclusive = small, poorly fitted or top-dose-only effect, or another doubt; inactive = no such curve, though single readings can be large; an effect the other way counts as inactive or inconclusive.

SMILES	Pf growth 48h	NS1 function inh	Shiga toxin inh	Cycloheximide cs	Pf growth 96h	Sm TGR inh
Cc1cccc(-c2n[nH]c(=S)n2/N=C/c2ccc(C)o2)c1	-9%	?	-12	-5	7%	1%
CC1CCN(c2ccc3nnc(CCC(=O)NC(C)C)n3n2)CC1	12%	-1%	-4	-1	-23%	-2%
Oc1c(Br)cc(Br)cc1/C=N/NC(=S)N[C@H]1CC2C=CC1C2 (some centres undefined)	?	-1%	7	10	?	-2%
O=C(c1cc(-c2ccc(Br)cc2)on1)N1CCOCC1	185%	14%	59*	21*	100%	-2%
CCCNC(=O)OCc1cccnc1Sc1ccc(C)cc1	25%	·	98*	31*	52%	4%
CCN1CCN(Cc2ccc(NC(=O)c3cc(NC(=O)c4cncc(-c5ccc(C#N)cc5)c4)cc(OC)c3)cc2C(F)(F)F)CC1	0.47µM*	-8%	-11	-5	0.1µM*	5%
O=C(Nc1ccc(C(=O)NCc2ccc(F)cc2)cc1)C1=CSCCO1	?	-11%	102*	38*	30%	-12%
CCOC(=O)C1=C(Cn2cnc3ccccc32)NC(=O)NC1c1cc(C)ccc1C (centres undefined)	?	-49%	-16	-7	?	?
C=CCNc1oc(-c2ccc(OCC)cc2)nc1C#N	?	3%	63*	15*	71%	-15%
CC(C)(CO)CNC(=O)CCc1nnc(Cc2ccc(-c3ccccc3)cc2)o1	?	-1%	29	1	16%	·
Cc1ccc(NC(=O)CC2COc3ccccc3O2)cc1 (centres undefined)	51%	-30%	54*	31*	353%	15%
CCOc1ccc2[nH]c(=O)c(CN(Cc3cccs3)Cc3nnnn3C(C)(C)C)cc2c1	12µM*	-2%	-6	-2	19%	0%
Cc1cccc(COc2ncnc3nc[nH]c23)c1	9%	1%	35*	15	-20%	6%
CCOc1ccc(N2CC(NC(=O)C3CCCC3)CC2=O)cc1 (centres undefined)	·	·	·	·	·	16%
O=C(CSc1nc2ccccc2o1)c1cc2ccccc2oc1=O	33%	-7%	89*	25*	?	-20%
O=C(CCCC1=NS(=O)(=O)c2ccccc2N1)N1CCN(c2ccc([N+](=O)[O-])cc2)CC1	8.3µM*	2%	-11	10	?	-12%
O=C(Nc1ccc(NC(=O)c2cccs2)cn1)c1ccccc1	388%	·	87*	60*	5%	5%
CSc1nnc(-c2sc3cc(C(F)(F)F)cnc3c2-c2ccccc2)n1C	·	0%	-11	1	6.6µM*	-10%
Cc1ccc(-n2c(C)csc2=N)cc1	·	-6%	55*	56*	437%	-7%
CCn1c(=O)c(C(=O)Nc2ccccc2F)c(O)c2ccccc21	-6%	-10%	43	9.1*	?	5%
CCCC(=O)N1CCN(c2ccc(NC(=O)c3cccs3)cc2)CC1	15%	·	13	5	2%	0%
CS(=O)(=O)c1cccc(-c2nnc(NC(=O)c3ccc4c(c3)OCCO4)o2)c1	·	·	·	·	·	2%
CCn1c(=O)c2cc(C(=O)Nc3cc(OC)c(OC)c(OC)c3)sc2c2ccccc21	·	·	·	·	·	-2%
O=S(=O)(CCSc1ccccn1)c1nc2ccccc2s1	?	-114%	-2	20*	1.7µM*	0.79µM*
O=C(CS(=O)(=O)c1ccc(F)cc1)Nc1nnc(-c2cccs2)o1	1%	·	·	·	-1%	-9%
SMILES	Pf growth 48h	NS1 function inh	Shiga toxin inh	Cycloheximide cs	Pf growth 96h	Sm TGR inh
CCc1c(C(=O)Nc2ccccc2C(N)=O)csc1C	33%	-29%	38	31*	242%	0%
CC(C)(O)C#Cc1ccc(C(=O)NCc2cccs2)s1	17%	-6%	33	26*	9.3µM*	0%
C=C(C)CSc1nc2sc3c(c2c(=O)n1-c1ccccc1)CCC(C)C3 (centres undefined)	·	·	·	·	·	48%
CC1CCCCN1C(=O)Cn1nnc(-c2cccnc2)n1 (centres undefined)	?	10%	12	2	·	?
Nn1nnc2ccccc21	40%	-3%	24	14*	52%	-8%
Cc1cccc(Cn2c(SCc3ccc(C(=O)NCc4ccccc4F)cc3)nc3ccncc32)c1	·	·	·	·	·	4%
Cc1cc(C(=O)NC2=NCCS2)cs1	i	11%	66*	41*	15%	0%
CCOc1ccc(NC(=S)Nc2cc(OC)c(Cl)cc2OC)cc1	8%	25%	-1	2	?	-11%
O=C(O)c1ccc(N=Cc2c(O)ccc3oc4c(c23)CCCC4)cc1	1%	-52%	31	17*	22%	-5%
O/N=C/c1cc(Br)cs1	?	-4%	-8	4	?	7%
CN1CCN(Cc2nnc(-c3ccccc3)o2)CC1	41%	3%	7	0	0%	13%
Cc1ccc(C)c(Cn2c(=O)n(-c3ccccc3)c(=O)c3c4c(sc32)CCCC4)c1	·	·	·	·	·	-6%
CCCS(=O)(=O)N1CCCC(C(=O)NCC(OC)OC)C1 (centres undefined)	24%	·	-10	6	-23%	-2%
C[C@@H](C(=O)NCCc1ccccc1)N1C(=O)N2CCc3c([nH]c4ccccc34)[C@@]2(C)C1=O	?	-95%	21*	19*	?	-15%
Cc1ccc(CN(C(=O)c2ccco2)C(C(=O)NC2CCCC2)c2ccc(N3CCOCC3)cc2)cc1 (centres undefined)	10µM*	0%	1	-3	-18%	?
CCOC(=O)c1cc(OC(=O)c2ccccc2)n(-c2ccccc2)n1	·	18%	-6	-5	-13%	-4%
CN(C(=O)c1ccc(NC(=O)Cc2cccc(NC(=O)C3CCCN(C(=O)C4CCC4)C3)c2)cc1)C1CCCC1 (centres undefined)	12µM*	·	·	·	?	-1%
CC(=O)Nc1ccc(C(=O)Nc2ccc(S(=O)(=O)Nc3nccc(C)n3)cc2)cc1	17%	22%	-1	-3	0%	5%
CC(C)CC(COCc1ccc(F)cc1)N1CCN(C(=O)c2cccc(C(F)(F)F)c2)CCC1=O (centres undefined)	?	-14%	-13	-4	13µM*	-11%
CN(C(=O)COC(=O)CSc1ccc(C(N)=O)cc1[N+](=O)[O-])C1CCS(=O)(=O)C1 (centres undefined)	0%	·	·	·	-15%	-1%
O=C(NC(=S)NCc1ccccc1)c1ccc2c(c1)OCO2	43%	16%	-52	19*	-5%	40µM*
O=C1c2ccccc2C(=O)C1C1=Nc2ccccc2NC(c2ccccc2)C1 (centres undefined)	-1%	1%	-12	5	-3%	7%[57.1 µM]
Cc1cc2ncn(S(=O)(=O)N3CCCCC3)c2cc1C	-10%	-3%	-6	-4	·	-4%
COc1ccc(-c2cc(C(F)(F)F)n3nc(C(=O)Nc4cccc(C(F)(F)F)c4)c(Br)c3n2)cc1	·	·	·	·	·	-2%
COc1cccc(C(=O)CN2CCC(NC(=O)NC3CCCCC3)CC2)c1	2%	-7%	1	-3	15µM*	?
CN(Cc1ccccc1)C1=CC(=[N+]2CCCC2)CC(C)(C)C1	0.93µM*	2%	3	-3	0.59µM*	5%
Cn1cccc1Cc1nnc(SCC(=O)N2CCCC2)n1CCc1ccccc1	·	?	-8	-3	?	3%
Cc1ccccc1C(=O)Nc1cccc(NC(=S)NC(=O)c2cccs2)c1	?	-1%	15	-1	2%	-26%
